High-throughput results (PubChem BioAssay)
3CLpro inhibitor: SARS-CoV 3CLpro protease inhibition. inhibition, % at 6 µM. 290,000 tested, 0.14% active. AID 1706. recombinant SARS-CoV 3CLpro, quenched FRET peptide cleavage; in the data active means inhibition above about 12%
Autofluor counter: flagged as autofluorescent in microsphere protease counterscreen. fluorescence intensity (concentration not given with the values). 360,000 tested, 3.1% active. compound autofluorescence counterscreen, microsphere flow cytometry; active compounds read high. AID 624483; in the data active means fluorescence intensity above about 16000; inconclusive means no clear call, values can overlap the other calls
BoNT-A LC inh2: BoNT A light chain protease inhibition; 360,000 tested, 0.17% active; inhibition, % at 10 µM; multiplex microsphere protease substrate cleavage, flow cytometry; AID 588499; further: plate controls were buffer without enzyme for full effect and enzyme alone for no effect
Anthrax LF prot: anthrax lethal factor protease inhibition. P15917. multiplex microsphere protease cleavage assay, LF. inhibition, % at 10 µM. 360,000 tested, 0.12% active. AID 588501; further: plate controls were buffer without enzyme for full effect and enzyme alone for no effect
DUSP3 inh: blocks human VHR1 dual specificity phosphatase. P51452. recombinant VHR phosphatase, pNPP absorbance. inhibition, % at 13.3 µM. 290,000 tested, 0.52% active; in the data active means inhibition above about 50%
Target sequence (P51452 whole entry, looked up): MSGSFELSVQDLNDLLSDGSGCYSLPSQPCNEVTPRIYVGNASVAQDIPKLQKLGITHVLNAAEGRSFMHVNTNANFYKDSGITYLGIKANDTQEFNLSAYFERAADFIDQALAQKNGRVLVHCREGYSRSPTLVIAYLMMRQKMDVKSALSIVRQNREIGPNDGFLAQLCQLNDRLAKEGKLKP
BoNT-F LC inh: BoNT F light chain protease inhibition; Multiplex microsphere protease cleavage assay, flow cytometry; inhibition, % at 10 µM; 360,000 tested, 0.22% active; AID 588497; in the data active means inhibition above about 35%, passing the limit was not always enough; inconclusive means no clear call, values can overlap the other calls; further: plate controls were buffer without enzyme for full effect and enzyme alone for no effect
The depositor's hits bear a star; ? = inconclusive; / = no result shown. Rows were chosen to be rich in hits. Some 3.9% of all compounds tested hit in one or more screens of this group. Unless noted, no stated cut-off is given here; in the data, active means inhibition above about 30%; inconclusive means no clear call, values can overlap the other calls; inactive means below that.

SMILES | 3CLpro inhibitor | Autofluor counter | BoNT-A LC inh2 | Anthrax LF prot | DUSP3 inh | BoNT-F LC inh
CCCc1cc(=O)oc2c(C)c(OCC(=O)NCCCN3CCOCC3)ccc12 | -7 | 6091 | 0 | 0 | 53* | -1
COc1ccc(-n2c(SCC(=O)NCC3CCCO3)nc3c(c2=O)SC(C)C3)cc1 (stereo not given) | -8 | 4374 | 0 | -4 | 1 | -1
CCOC(=O)c1c(C)c(C(=O)NCCOC)c(C)n1CC | -1 | 23521* | 1 | -2 | -1 | -1
COc1ccc(S(=O)(=O)N2CCOC2CNC(=O)C(=O)NCCc2ccccc2OC)cc1C (stereo not given) | -3 | 6693 | 0 | 1 | 17 | -3
Cc1cc(C)cc(NC(=O)CC2NCCNC2=O)c1 (stereo not given) | 1 | 16440* | ? | -2 | 37 | -2
Cc1noc(NS(=O)(=O)c2ccc(NC(=O)c3ccoc3C)cc2)c1C | -1 | 6406 | 0 | -3 | -14 | 1
CN1CCn2c1nc(N1CCCCC1)nc2=O | 10 | 21803* | -6 | 0 | 11 | -9
O=C1NC(c2ccccc2)=C(c2ccc3ccccc3n2)C(c2ccccc2)N1 (stereo not given) | -4 | 2509 | 0 | -2 | 37 | -2
O=C1NN(c2cccc(Br)c2)C(=O)/C1=C\c1ccc(O)cc1 | 1 | 3839 | 0 | 0 | 53* | 17
COc1ccc(-n2c(SCC(=O)N(C)c3ccccc3)nc3c([nH]c4ccccc43)c2=O)cc1OC | 5 | 5213 | 0 | -1 | -2 | 3
CC(/C=N/Nc1nc(C)cc(C)n1)=C\c1ccc(C(C)C)cc1 | -3 | 2635 | 0 | 0 | -11 | -7
CCOC(=O)c1c(-c2ccc(OC)cc2)csc1/N=C/C1=C(O)CCCC1=O | -1 | 2511 | 0 | 0 | -1 | -3
CC(C)(C)NC(=O)CN(C(=O)CS(=O)CC(=O)Nc1ccc(F)cc1)c1ccc(Cl)cc1 (stereo not given) | 1 | 20135* | ? | 0 | 12 | 2
O=C(C/C=N/OCc1c(Cl)cccc1Cl)c1ccccc1 | 4 | 23991* | -4 | -5 | 20 | -7
CC(C)(C)[C@H]1CCC(=O)N([C@H](CN=[N+]=[N-])Cc2ccccc2)CC1 | 0 | 3989 | 0 | -3 | 17 | -4
c1ccc(-c2nc(NC3CC3)nc(-n3ccnc3)n2)cc1 | -1 | 21514* | -6 | 2 | 17 | -9
C=C1C(=O)OCC2C(C(=O)O)=CC3C(C)C(C)=CC123 (stereo not given) | / | 3517 | 0 | -4 | / | -1
CN(CC(=O)NCc1ccco1)S(=O)(=O)c1ccc2c(c1)n(C)c(=O)c(=O)n2C | 2 | 24204* | -3 | -2 | 21 | -3
CC(=O)Nc1ccc(NS(=O)(=O)C(F)(F)F)cc1 | 6 | 19728* | ? | 1 | -11 | 0
CC(C)OCCCn1c(SCC(=O)Nc2ccccc2C(F)(F)F)nc2nccnc2c1=O | 0 | 5418 | 1 | 2 | -36 | 0
CCOC(=O)C1=C(C(=O)OCC)N(CC)CCC1=O | / | 2956 | 0 | 1 | / | 2
COc1ccc(NC(=O)CN2CCN(C3c4ccccc4-c4ccccc43)CC2)c(OC)c1 | 4 | 2588 | 1 | 0 | 34 | 11
CCOC(=O)c1c(C)[nH]c(C(=O)COC(=O)C(C)N2C(=O)C3CCCCC3C2=O)c1C (stereo not given) | 3 | 24956* | -8 | -3 | 5 | -9
COc1cccc(CNC(=O)C(NS(=O)(=O)c2ccc3c(c2)CCN3C(C)=O)C(C)C)c1 (stereo not given) | 6 | 4496 | -1 | -3 | -20 | 2
CCC(C)c1ccc(O)c(N)c1 (stereo not given) | 2 | 16286* | 0 | -3 | 9 | -3
Cc1ccc(-c2ccc(=O)[nH]n2)cc1 | -5 | 21252* | -2 | 1 | 22 | -3
O=S(=O)(c1ccc(F)cc1)N1CCC(n2cnc3ccccc32)CC1 | 1 | 3877 | -2 | -12 | -4 | -25
CC1(C(=O)O)CCC(C(=O)NC2CCCCCC2)C1(C)C (stereo not given) | -1 | 21823* | 5 | 1 | 80 | 3
CN1C=CC=C/C1=C1\SC(=S)N(C2CCCCC2)C1=O | 4 | 21024* | ? | -4 | 34 | 3
